The text below walks through data of PubChem BioAssay (NCI).

About 83,000 compounds went through this panel and 20% of them were active in at least one assay; those are over-represented in the sample as a whole.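 Assay: single dose, 48 h. Readout: percent growth (0 = no net growth; negative = cell death). Active: <10.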 A number with no mark means an inactive call. Activity calls are given as the source filed them.

Assay in all cases: NCI-60 one-dose screen, 48 h (100 = growth as untreated, 0 = no growth, -100 = all killed)
One test concerns NCI-H23 lung. The note with it: 10 µM unless noted.
In another test the test system is NCI-H226 lung. Particulars: 10 µM unless noted.
The subject of the next test is NCI-H322M lung. Particulars: 10 µM unless noted.
The next test concerns HOP-62 NSCLC. Particulars: 10 µM unless noted.
A further test deals with NCI-H460 lung. Particulars: 10 µM unless noted.
The test system of another test is HOP-92 NSCLC. Particulars: 10 µM unless noted.
Another test relates to NCI-H522 lung. Particulars: 10 µM unless noted.
The test system of another test is A549/ATCC NSCLC. The note with it: 10 µM unless noted.
The subject of another test is 786-0 renal. The note with it: 10 µM unless noted.
A further test deals with COLO 205 colon. Particulars: 10 µM unless noted.
For another test, the system named is DU-145 prostate. Particulars: 10 µM unless noted.
The test system of the next test is K-562 leukemia. Particulars: 10 µM unless noted.
Another test relates to MALME-3M melanoma. Particulars: 10 µM unless noted.
The subject of another test is MDA-MB-231 breast. Particulars: 10 µM unless noted.
A further test relates to RXF 393 renal. Particulars: 10 µM unless noted.
Another test relates to SF-268 CNS. Particulars: 10 µM unless noted.
The next test has as its system SF-295 CNS. Particulars: 10 µM unless noted.
Another test concerns SF-539 CNS. Particulars: 10 µM unless noted.
The subject of a further test is UACC-257 melanoma. Particulars: 10 µM.
The subject of another test is M14 melanoma. The note with it: 10 µM unless noted.

In the case of `COc1ccc(CCN2C(=O)/C(=C/c3nc(CO)cs3)SC2=S)cc1`, the growth in the test with NCI-H23 lung is 86.7%; in the test on NCI-H226 lung it was 101%; in the test with NCI-H322M lung it was 95.7%; in the test with HOP-62 NSCLC it was 82.8%; with NCI-H460 lung, 102%; in the test on HOP-92 NSCLC, 27.7%. Also, the growth in the test on NCI-H522 lung is 35.9%; in the test on A549/ATCC NSCLC, 95.3%; with 786-0 renal, 27.9%; with COLO 205 colon, 102%; in the test with DU-145 prostate, 46.1%; in the test with K-562 leukemia, 60.4%. The growth in the test on MALME-3M melanoma was 73.2%; with MDA-MB-231 breast, 53.2%; with RXF 393 renal, 51.1%; in the test on SF-268 CNS, 94.8%; with SF-295 CNS, 101%; with SF-539 CNS, 11.2%. Besides, the growth was 91.2% with UACC-257 melanoma and 85.3% in the test on M14 melanoma.

Take `COc1cc(C(=O)c2cc(C(C)=O)c3c4ccccc4ccn23)cc(OC)c1OC`: the growth is 64.4% in the test with NCI-H23 lung; 66.8% in the test on NCI-H226 lung; 74.8% with NCI-H322M lung; 56% in the test with HOP-62 NSCLC; 45.1% in the test on NCI-H460 lung; 26.8% in the test with HOP-92 NSCLC. For the same compound, the growth with NCI-H522 lung was 52%; in the test with A549/ATCC NSCLC, 61.1%; in the test with 786-0 renal, 70.1%; in the test on COLO 205 colon, 38.6%; in the test on DU-145 prostate it was 94.4%; with K-562 leukemia it was 23.9%. Moreover, the growth in the test with MALME-3M melanoma is 64.6%; with MDA-MB-231 breast, 54.7%; with RXF 393 renal, 49.2%; in the test on SF-268 CNS, 74.3%; in the test with SF-295 CNS, 55.2%; in the test on SF-539 CNS, 75.3%. The growth in the test with UACC-257 melanoma was 75.8%; in the test with M14 melanoma, 58.6%.

As for `O=C1c2c(c3c4cccnc4[nH]c3c3ccc4ccccc4c23)C(=O)N1CCN1CCNCC1`, the growth in the test on NCI-H23 lung is 81.6%; with NCI-H226 lung, 89.4%; in the test on NCI-H322M lung, 88%; in the test on HOP-62 NSCLC it was 63.6%; with NCI-H460 lung, 32.6%; in the test with HOP-92 NSCLC, 85.3%. Further, the growth in the test on NCI-H522 lung was 81.8%; in the test on A549/ATCC NSCLC, 44%; with 786-0 renal it was 52.7%; with COLO 205 colon, 81.9%; in the test on DU-145 prostate it was 74.8%; in the test on K-562 leukemia it was -35.5% (active). The growth with MALME-3M melanoma was 92.3%; in the test on MDA-MB-231 breast it was 89.9%; in the test with RXF 393 renal it was 75.5%; with SF-268 CNS, 78.3%; in the test on SF-295 CNS it was 84.2%; in the test on SF-539 CNS it was 73.8%. Moreover, the results for the growth in the test on UACC-257 melanoma and in the test with M14 melanoma were 106% and 64.4%, respectively.

As for `O=C(/C=C1\C=CN(CCCCCCF)c2ccccc21)n1ccc2ccccc21`, the growth in the test on NCI-H23 lung is 89.5%; with NCI-H226 lung it was 48.4%; in the test with NCI-H322M lung, 96.6%; in the test on HOP-62 NSCLC it was 85.8%; in the test with NCI-H460 lung, 110%; in the test with HOP-92 NSCLC, 70.3%. Besides, the growth with NCI-H522 lung is 86.4%; with A549/ATCC NSCLC, 102%; in the test with 786-0 renal it was 111%; with COLO 205 colon, 103%; in the test with DU-145 prostate, 109%; with K-562 leukemia, 91.2%. For the same compound, the growth in the test with MALME-3M melanoma was 91.6%; in the test on MDA-MB-231 breast, 84.4%; with RXF 393 renal it was 121%; in the test on SF-268 CNS, 99.7%; with SF-295 CNS, 94.6%; with SF-539 CNS it was 99.3%. Also, the growth in the test on UACC-257 melanoma was 103%; in the test with M14 melanoma, 92%.

On to `C#C[C@]1(O)CC[C@H]2[C@@H]3CC=C4c5sc(C6CCOCC6)nc5CC[C@]4(C)[C@H]3CC[C@@]21C`, for which the growth was 74.4% in the test with NCI-H23 lung; 82.5% with NCI-H226 lung; 84.1% in the test on NCI-H322M lung; 90.5% with HOP-62 NSCLC; 79.8% with NCI-H460 lung; 103% with HOP-92 NSCLC. For the same compound, the growth with NCI-H522 lung was 80.8%; in the test with A549/ATCC NSCLC, 73.2%; with 786-0 renal, 62.7%; with COLO 205 colon it was 103%; with DU-145 prostate, 97.9%; with K-562 leukemia, 13.2%. Also, the growth is 88.8% with MALME-3M melanoma; 73.9% in the test with MDA-MB-231 breast; 4.95% (active) in the test with RXF 393 renal; 91.2% in the test on SF-268 CNS; 37.8% in the test on SF-295 CNS; 56.5% with SF-539 CNS. In addition, the growth with UACC-257 melanoma is 78.3%; in the test on M14 melanoma it was 59.8%.

Regarding `Oc1ccc(CSc2nnc(-c3cnccn3)o2)c2cccnc12`, the growth was 12.1% in the test on NCI-H23 lung; 23.6% with NCI-H226 lung; 31.6% in the test with NCI-H322M lung; 20.9% with HOP-62 NSCLC; 2.29% (active) in the test on NCI-H460 lung; -9.09% (active) with HOP-92 NSCLC. For the same compound, the growth with NCI-H522 lung was 7.24% (active); with A549/ATCC NSCLC, 20.9%; in the test on 786-0 renal, 24.5%; with COLO 205 colon, 85.4%; in the test with DU-145 prostate it was 26.1%; with K-562 leukemia it was 10.2%. Moreover, the growth with MALME-3M melanoma is -6.87% (active); in the test with MDA-MB-231 breast it was 31%; in the test on RXF 393 renal, 20.6%; with SF-268 CNS, 22.9%; in the test with SF-295 CNS, -7.6% (active); in the test with SF-539 CNS, 18.6%. The results for the growth with UACC-257 melanoma and in the test with M14 melanoma were 6.92% (active) and 28.6%, respectively.

`O=C(C[n+]1ccnc2ccccc21)c1ccc(O)c(O)c1`: the growth in the test with NCI-H23 lung was 63.8%; with NCI-H226 lung it was 71.1%; with NCI-H322M lung, 90.8%; with HOP-62 NSCLC it was 90.7%; with NCI-H460 lung, 70.9%; with HOP-92 NSCLC, 64.8%. The growth with NCI-H522 lung is -5% (active); in the test on A549/ATCC NSCLC it was 87.1%; in the test with 786-0 renal it was 44.3%; with COLO 205 colon, 30.8%; in the test with DU-145 prostate, 47.3%; in the test with K-562 leukemia it was 16.6%. The growth was 54.7% in the test on MALME-3M melanoma; 55.3% in the test on MDA-MB-231 breast; 17% with RXF 393 renal; 85.7% in the test on SF-268 CNS; 87.5% with SF-295 CNS; 53.1% with SF-539 CNS. Besides, the values for the growth with UACC-257 melanoma and in the test with M14 melanoma were 57.8% and 61.3%, respectively.

For `CN(C)c1ccc(/C=N/Nc2nc(N/N=C/c3ccc(N(C)C)cc3)nc(N3CCOCC3)n2)cc1`, the growth was 99.3% in the test on NCI-H23 lung; 93.5% in the test with NCI-H226 lung; 100% in the test on NCI-H322M lung; 106% with HOP-62 NSCLC; 16.7% with NCI-H460 lung; 109% in the test with HOP-92 NSCLC. For the same compound, the growth is 98.9% with NCI-H522 lung; 74.9% in the test with A549/ATCC NSCLC; 84.6% in the test with 786-0 renal; 108% in the test with COLO 205 colon; 92.7% in the test on DU-145 prostate; 6.35% (active) with K-562 leukemia. Also, the growth in the test with MALME-3M melanoma is 114%; in the test on MDA-MB-231 breast, 99.5%; with RXF 393 renal, 93.1%; in the test with SF-268 CNS, 97.8%; in the test with SF-295 CNS, 13.8%; with SF-539 CNS, 96.7%. Besides, the growth in the test on UACC-257 melanoma and in the test with M14 melanoma was 103% each time.
